Compound activity from PubChem BioAssay.
TTR transcr act – increases transthyretin transcription; activation, % at 16.7 µM; 1.3% of 92,000 active; SH-SY5Y TTR promoter Gaussia luciferase, luminescence; 100% = recombinant luciferase protein wells;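 active = activation above the mean of all tested compounds plus 3 SD, cut at about 9.5% in these data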;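 also: cells exposed to compounds for one day before reading; 0% = median of all test compound wells on the plate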
HuH7 TTR inh – counter-screen for TTR activators: TTR transcription inhibitors in HuH7 cells; HuH7 TTR promoter-Gaussia luciferase reporter, luminescence; inhibition, % at 16.7 µM; 4% of 1,100 active; shares compounds with TTR transcr act;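 active = average inhibition above the solvent-only control wells' mean plus 3 SD, cut at about 15% in these data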;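 also: 0% = cells with DMSO only and 100% = cells with inhibitor control FD; inhibitors lower well luminescence so higher value means more inhibition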
TTR up confirm – confirmation of human transthyretin transcription activators. shares compounds with TTR transcr act. SHSY5Y TTR promoter Gaussia luciferase, luminescence; 100% = purified Lucia enzyme wells, no cells. activation, % at 16.7 µM. 1,100 tested, under 10 active. AID 1117280;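 active = mean activation above a set limit taken from the earlier primary screen, cut at about 11% in these data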;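 also: 0% = DMSO-treated cells and 100% = recombinant Lucia luciferase without cells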
An asterisk follows results filed as active. This excerpt belongs to a sample that is enriched for hits.

SMILES	TTR transcr act	others
CCn1ncc(/C=N\NC(=O)c2csc3ccccc23)c1C	15*	HuH7 TTR inh=18*;TTR up confirm=-1
COCC(=O)N1C[C@@H](C)[C@@H](OC)CN(C)C(=O)c2ccc(NC(=O)c3cnccn3)cc2OC[C@H]1C	2
COc1cccc(C2c3c(ncn(-c4ccccc4)c3=N)Oc3ccc4ccccc4c32)c1 (stereo not drawn)	0
Cn1c(=O)c2c(nc(CN3CCc4ccccc4C3)n2Cc2ccccc2F)n(C)c1=O	0
COc1ccc2cc3cc(C(=O)Nc4ccc(F)cc4)sc3nc2c1	3
CC(C)N(C[C@@H]1CSCCS(=O)(=O)N1)C(C)C	-1
CCN(CC)c1ccc(N=Cc2ccccc2[N+](=O)[O-])cc1	-3
CCOC(=O)[C@]12CCCC=C1N(Cc1ccc(OC)cc1)C(=O)[C@@H]2CC(=O)NCc1cccc(C(F)(F)F)c1	-1
NC(=O)CC(NC(=O)Cc1ccc(Cl)cc1)c1ccc(NC2CCCCCC2)c([N+](=O)[O-])c1 (stereo not drawn)	-2
CC(C)C(NC(=O)[C@H](Cc1ccc(O)cc1)NC(=O)OC(C)(C)C)P(=O)(O)OC(Cc1ccccc1)C(=O)O (stereo partly drawn)	0
COC(=O)[C@]12CCCCC=C1N(Cc1ccc(OC)cc1)C(=O)[C@@H]2CC(=O)NCCCCc1ccccc1	10
C/C(=N\NC(=O)C(O)c1ccccc1)c1ccc(Cl)cc1 (stereo not drawn)	23*	HuH7 TTR inh=-11;TTR up confirm=0
Cc1onc(-c2ccccc2)c1C(=O)Nc1cccc(S(=O)(=O)N2CCCCC2)c1	1
Cc1nc2sc(C(c3ccccc3)N3CC(C)OC(C)C3)c(O)n2n1 (stereo not drawn)	-1
O=S1(=O)c2ccc(N3CCC[C@@H]3CO)cc2O[C@@H]2CCN1C2	2
COc1cccc(Cn2cc(COC(=O)N(C)Cc3ccccc3)nn2)c1	0
CCCCCn1c(=O)c(Cc2ccccc2)c(O)c2ccccc21	-2
O=C1CCC[C@H]2C[C@H](NCCc3ccncc3)CC[C@]23CCCN13	-1
Fc1ccccc1CSc1nnc(-c2cccs2)o1	-1
O=C(C1CC1)N1CCN=C1SCc1cccc(F)c1	0
COC(=O)COc1cccc(-n2cnnn2)c1	11*	HuH7 TTR inh=-9;TTR up confirm=1
COc1ccc(C)cc1NC(=O)C1CCC(CNc2c(N3CCOCC3)c(=O)c2=O)CC1 (stereo not drawn)	0
CCOC(=O)C1=C(c2ccccc2)NC(=O)NC1c1ccc(N(C)C)cc1 (stereo not drawn)	14*	HuH7 TTR inh=-7;TTR up confirm=1
COc1ccc(C(CNC(=O)c2ccco2)N2CCCCC2)cc1 (stereo not drawn)	1
CC1(C)Oc2ccc3ccc(=O)oc3c2-c2cn[nH]c21	10*	HuH7 TTR inh=6;TTR up confirm=0
SMILES	TTR transcr act	others
COc1ccc(C(=O)NCC(=O)OCC(=O)NCc2cccs2)cc1	0
CN(CCCOC(=O)c1cccs1)C1CN(Cc2cn(Cc3ccccc3Cl)nn2)S(=O)(=O)C1 (stereo not drawn)	-1
Cn1c2cc(S(C)=O)sc2c2cnn(Cc3cccc(N)c3)c(=O)c21 (stereo not drawn)	2
CC1O[C@@H](O[C@H](C)CC[C@@H](C)O[C@H]2OC(C)[C@@H](O)C[C@H]2O)C(O)C[C@H]1O (stereo partly drawn)	14*	HuH7 TTR inh=-15;TTR up confirm=2
O=C(/C=C/C(=O)NCc1cccs1)NCc1cccs1	-1
O=C1c2ccccc2C(=O)N1CC#CCN1CCN(C(c2ccccc2)c2ccccc2)CC1	11*
CC(=O)c1sc(-c2ccccc2)cc1NS(=O)(=O)c1ccccc1	1
CNc1nc(N)c([N+](=O)[O-])c(Nc2cccc(OC)c2)n1	0
COc1ccc(N(C(=O)c2ccco2)C(C(=O)NC2CCCC2)c2ccc(N(C)C)cc2)cc1OC (stereo not drawn)	17*	HuH7 TTR inh=-22;TTR up confirm=1
O=C(CNC(=O)c1[nH]cnc1C(=O)NC(c1ccccc1)c1ccccc1)OCc1ccccc1	11*	HuH7 TTR inh=-23;TTR up confirm=-1
CNC(=S)N/N=C/c1c(C(=O)OC)cnn1-c1ccc(Cl)cc1	-1
COC(=O)c1cnn(-c2ccccc2)c1/C=N/NC(=S)Nc1ccccc1	11*	HuH7 TTR inh=-5;TTR up confirm=-1
COC(=O)[C@]12C[C@H](CC(=O)N3CCN(C(=O)c4ccco4)CC3)C(=O)N(Cc3ccc(Cl)cc3Cl)C1=C[C@H](C(C)(C)C)O[C@@H]2C	-2
Cn1cc(CCNC(=O)CC2C(=O)NCCN2Cc2cccc(Oc3ccccc3)c2)cn1 (stereo not drawn)	1
Cc1cccc(N2O[C@H]3C=C[C@@H]2C3)n1	-1
O=C(COC(=O)C12CC3CC(CC(Br)(C3)C1)C2)NNC(=O)c1ccccc1	0
Oc1[nH]c2ccccc2c1N=NC(=S)NCCc1ccccc1	7
CCSc1nnc([C@@H]2CCCN2C(=O)OC(C)(C)C)o1	1
COC(=O)[C@]12C[C@H](CC(=O)NCc3cccs3)C(=O)N(Cc3ccco3)C1=C[C@H](C1CCCC1)O[C@@H]2C	0
CC(C)CNC(=O)OCc1cn(Cc2ccc(F)c(F)c2)nn1	5
CCOC(=O)CC[C@H](NC(=O)[C@@H]1CC=C[C@@H]2CCN(Cc3ccc(Cl)cc3)C(=O)[C@@H]21)C(=O)OCC	1
Cc1nc(-c2ccc(C#N)cc2)cs1	1
Cc1ccc(CCNC(=O)CN(C)S(=O)(=O)c2ccc3c(c2)c(=O)n(C)c(=O)n3C)cc1	0
O=S1(=O)c2c(cccc2N2CC[C@@H](O)C2)O[C@H]2CCN1C2	-1
N#Cc1ccc(Cn2ccc3ccc(-c4ccc5ccn(Cc6ccccc6)c5c4)cc32)cc1	0
SMILES	TTR transcr act	others
CC(C)CN(C(=O)c1cccc(Cl)c1)c1c(N)n(CC(C)C)c(=O)[nH]c1=O	5
Cn1c2ccccc2c(=O)c2c(=O)n(Cc3ccco3)c(-c3ccc(F)cc3)nc21	3
S=C(Nc1cccc(Cl)c1)OCCN1CCCC12CCC(c1ccccc1)CC2 (stereo not drawn)	0
Cc1ccc(C)c(SCC(=O)NNC(=O)c2csc(N3CCOCC3)n2)c1	31*	HuH7 TTR inh=-14;TTR up confirm=-1
O=c1[nH][nH]c(=O)c(Cl)c1Cl	12*	HuH7 TTR inh=-14;TTR up confirm=0
COC(=O)[C@]12C[C@H](CC(=O)N3CCCC3)C(=O)N(Cc3ccco3)C1=C[C@H](C1CCCC1)O[C@@H]2C	2
O=C(N[C@@H]1CCCc2c1cnn2-c1ccc(F)cc1F)c1ccccn1	4
O=C(Nc1ccc(F)cc1)OCc1cn(Cc2ccc(F)cc2)nn1	-1
CC(C)NC(=O)CSc1nc(N)c(NC(=O)c2ccccc2F)c(=O)[nH]1	1
CC1(C(=O)Nc2ccc3c(c2)OCCO3)CCC(=O)N1CC(F)(F)F (stereo not drawn)	-2
O=c1c([N+](=O)[O-])c(Cl)c2ccccc2n1Cc1ccccc1	-2
Cc1ccccc1CN1CCN(S(=O)(=O)c2cccc3nsnc23)CC1	12*	HuH7 TTR inh=-17;TTR up confirm=1
Cc1cc(C)cc(Oc2nc(-c3ccccc3)cc(C)c2S(C)(=O)=O)c1	3
COC(=O)c1cc(NCc2ccccc2F)ccc1N1CCOCC1	10*	HuH7 TTR inh=-9;TTR up confirm=-1
